# Measurements reported in PubChem BioAssay AID686978 (National Center for Advancing Translational Sciences (NCATS), 2013).
# In all, about 420,000 compounds went through this assay and about 64,000 (15%) were called active. Not shown: some 27% with an inconclusive outcome. The call rests on the fitted dose curve; in most records, active means well fitted inhibition curve with a large enough effect; inconclusive means small, poorly fitted or top-dose-only effect; inactive means flat fitted curve, though single readings scatter. Not all results are given here. A call without a number means that no potency is given here.
# Test: qHTS for Inhibitors of human tyrosyl-DNA phosphodiesterase 1 (TDP1): qHTS in cells in absence of CPT; further: nearly all actives have a fitted effect of over 55% in size
# Conditions: DT40 Tdp1-/- hTDP1 cells, no CPT, ATP luminescence, 48 h; activity change, negative = growth inhibition: at 46.2 µM (top of the series)
# Summary of the method: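 Compound effects on proliferation are scored in DT40 Tdp1-/-;hTDP1 cells in the absence of CPT. ATP levels (CellTiter-Glo luminescence) are recorded after a ≥48 hr, 37 °C incubation.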
# Potency means the concentration at half of the fitted maximal effect.
row,Structure (SMILES),Potency
1,O=C(NCCN1CCN(Cc2ccccc2)CC1)c1cc2c(=O)[nH]c3ccccc3c2s1,25.9 µM (active)
2,CN(C)S(=O)(=O)c1ccc(NC(=O)COC(=O)c2n[nH]c3ccccc23)cc1,13 µM (active)
3,CC1CCCC(C)N1/N=C/c1ccccc1OC(F)F (configuration not stated),inactive
4,CCN(CC)S(=O)(=O)c1ccc(N2CCCC2)c(NC(=O)c2ccc([N+](=O)[O-])o2)c1,23.1 µM (active)
5,CC(=O)Cc1nsc(NC(=O)c2csc3c2CCCC3)n1,inactive
6,CCOC(=O)c1[nH]cnc1C(=O)Nc1ccccc1C,inactive
7,Cc1cccc(NC(=S)N2CCC(C(=O)c3ccc(F)cc3)CC2)c1,13 µM (active)
8,CC1(c2ccc(Cl)cc2)NC(=O)N(CC(=O)c2ccc3c(c2)OCO3)C1=O (configuration not stated),inactive
9,O=C(Cc1c(O)c2ccccc2[nH]c1=O)NCc1ccccc1,inactive
10,CCOC(=O)N1CCC(NC(=O)CCc2cn(C)c3ccccc23)CC1,inactive
11,CC(C)[C@@H]1NC(=O)[C@H](Cc2ccccc2)NC(=O)[C@@H](CC(=O)O)NC(=O)CNC(=O)[C@H](CCCNC(=N)N)NC1=O,inactive
12,O=C(CN1CCN(C(=O)c2ccco2)CC1)Nc1ccc2c(c1)OCO2,inactive
13,CCCCS(=O)c1snnc1C (configuration not stated),inactive
14,CC1Cn2c(nnc2-c2cccs2)S1 (configuration not stated),inactive
15,CC(=O)Nc1ccc(OC(=O)COc2ccc(Br)cc2)cc1,inactive
16,COc1ccc(Cc2nc(-c3ccccn3)no2)cc1OC,inactive
17,CCOC(=O)CSc1nnc(-c2cccc(Br)c2)o1,inactive
18,CCCc1nc(SCC(=O)N2CCCC2)c2c(=O)n(C)c(=O)n(C)c2n1,inactive
19,Cc1ccc(N2NC(=O)/C(=C/C=C/c3ccco3)C2=O)cc1C,inactive
20,NNC(=O)CNC(c1ccccc1)c1cc(Cl)ccc1NC(=O)c1ccccc1 (configuration not stated),inactive
21,Cc1cc(/C=C2/C(=N)N3C(=NC2=O)SN=C3S(C)(=O)=O)c(C)n1-c1ccccc1,inactive
22,Cc1ccccc1S(=O)(=O)N1[C@@H](c2cccc(Cl)c2)C(C(=O)OC(C)(C)C)=CC[C@H]1c1ccc(Cl)cc1,16.4 µM (active)
23,O=C(CNS(=O)(=O)c1ccc(Br)s1)NCc1ccc2c(c1)OCO2,inactive
24,COc1cccc(/C=N/Nc2ncc(C(F)(F)F)cc2Cl)c1O,4.11 µM (active)
25,CCC(O)CNc1nc(-n2nc(C)cc2C)nc2sc3c(c12)CC(C)(C)OC3 (configuration not stated),10.3 µM (active)
26,Cn1c(=O)sc2cc(NS(=O)(=O)c3ccc(C(C)(C)C)cc3)ccc21,inactive

row,Structure (SMILES),Potency
1,CC(=O)Nc1ccc(S(=O)(=O)Oc2ccc(/C=N/N=C3/NC(=O)C(CC(=O)O)S3)cc2)cc1 (configuration not stated),inactive
2,CCN1C[C@@H]2[C@@H]3C(=O)N(C)C(=O)[C@@H]3[C@](C)(C1=O)N2C(=O)c1ccccc1,inactive
3,O=C(COc1nc2ccccc2nc1N1CCOCC1)NCC(F)(F)F,inactive
4,COc1cccc(C(=O)Nc2ccc(N3CCCC3)cc2)c1,8.2 µM (active)
5,COc1ccc(CCNC(=O)CSCc2ccc(Br)cc2)cc1OC,inactive
6,CSc1ccc(NC(=O)Cn2nnnc2-c2ccccc2F)cc1,inactive
7,Cc1cc(C(=O)OCC(=O)c2c(N)n(C)c(=O)n(C)c2=O)c(C)o1,inactive
8,CCOc1ccc(NC(=O)N(CCC(C)C)C(C)c2ccco2)cc1 (configuration not stated),20.6 µM (active)
9,Cc1cc(Nc2ccc(Br)cc2F)n2ncnc2n1,inactive
10,O=C(O)C1=NN(c2c(F)c(F)cc(F)c2F)C(=O)CC1,inactive
11,O=C(O[C@H]1[C@H](Cc2ccccc2)NS(=O)(=O)[C@H]2C[C@@H]3C=C[C@]12O3)c1ccc([N+](=O)[O-])cc1,inactive
12,O=C(CCSc1ccccc1)N1CCN(c2ccccc2F)CC1,inactive
13,O=C(Nc1c(Br)cc2c(c1Br)Cc1ccccc1-2)C(F)(F)F,inactive
14,O=C(CN1CCCCC1)Nc1ccccc1C(=O)NC1CC1,inactive
15,CCN1CC(CN(C)Cc2nc(-c3ccc(Cl)cc3)no2)CC1=O (configuration not stated),16.4 µM (active)
16,CCNc1nc(N)nc(Oc2ccc(OCC)nn2)n1,inactive
17,CO[C@H]1O[C@@H]2O[C@@]3(C)CC[C@@H]4[C@@H](C)CC[C@@H]([C@H]1C)[C@@]24OO3,0.891 µM (active)
18,CCN(CC)CCNC(=O)c1cc(S(C)(=O)=O)ccc1OC,inactive
19,COc1ccc(C(=O)Nc2onc3c2CCCC3)cc1,inactive
20,CC1(C(=O)NS(=O)(=O)c2ccccc2)CCN1C(=O)c1ccccc1 (configuration not stated),inactive
21,O=C(Nc1nc(-c2ccc3c(c2)OCO3)cs1)c1ccncc1,13 µM (active)
22,CC(=O)CC[C@@H](C)O[C@@H]1OC(C)[C@H](O)CC1O (some centres not stated),inactive
23,COc1ccc(C2CC(c3cccs3)Nc3nnnn32)cc1 (configuration not stated),inactive
24,CNc1cc(-c2c(OC)cccc2OC)ncn1,inactive
25,COc1ccc(NC(=O)c2sc3nc(-c4cc5cccc(OC)c5oc4=O)[nH]c(=O)c3c2C)cc1,inactive
26,COc1cc(NS(=O)(=O)c2ccc(N=Cc3c(C)[nH]n(-c4ccccc4)c3=O)cc2)nc(OC)n1,inactive

row,Structure (SMILES),Potency
1,CN(CCc1ccccn1)C(=O)c1ccc(OC2CCN(CCc3ccccc3)CC2)cc1,inactive
2,COc1ccc(CCNC(=O)CN(c2ccccc2)S(C)(=O)=O)cc1OC,inactive
3,CCC(C)N(C(=O)CSc1ncnc2c1cnn2-c1ccccc1)C1CCS(=O)(=O)C1 (configuration not stated),inactive
4,CCCCN(C)CCCNC(=O)CN1N=C(c2ccc(OC)cc2)CCC1=O,inactive
5,Cc1c(C(=O)N(C)C)sc2c1c(=O)n(-c1ccc(F)cc1)c(=O)n2CC(=O)N(C)c1ccccc1,inactive
6,Cc1nc2ncnn2c(C)c1CCC(=O)N1CCN(C(=O)c2ccco2)CC1,inactive
7,COC(=O)N1CCC2(CCCN(Cc3ccccc3OC)C2)CC1,inactive
8,CCCCc1nn2c(=O)cc(COC(=O)c3ccc(NC(=O)c4ccccc4C)cc3)nc2s1,14.6 µM (active)
9,Cn1c2ccccc2c(=O)c2c(O)cccc21,inactive
10,CC(=O)N=c1ncn(CC(COC(C)=O)OC(C)=O)c2nc[nH]c12 (configuration not stated),inactive
11,CCCN(CCC)C(=O)C1CCCN(c2ncnc3c2nc2n3CCCCC2)C1 (configuration not stated),20.6 µM (active)
12,O=C(COc1ccc(-n2cnnn2)cc1)Nc1ccccc1Cl,inactive
13,COc1ccc(-c2nnn(CC(=O)N(CCO)C(C(=O)NC3CCCC3)c3ccc(F)cc3)n2)cc1 (configuration not stated),inactive
14,COc1cc(/C=C2/C(=O)ON=C2C)ccc1OCc1cccc(F)c1,16.4 µM (active)
15,CCNC(=S)Nc1ccc(OC(F)(F)F)cc1,inactive
16,COc1ccc(CC(=O)Nc2nnc3n2CCS3)cc1OC,inactive
17,O=C(CN1CCOCC1)Nc1cc(Cl)ccc1Cl,inactive
18,CCOC(=O)C1CCCN(S(=O)(=O)c2ccc3c(c2)C(C)(C)C(=O)N3C)C1 (configuration not stated),inactive
19,CC1CN(S(=O)(=O)c2cccc(C(F)(F)F)c2)CN1C(=O)N1CCOCC1 (configuration not stated),inactive
20,CC(=O)Nc1cc(C(=O)N2CCc3c(Cl)cccc3C2)cc2ncn(CCc3ccccn3)c12,inactive
21,Cn1c(SCC(=O)OC2CCCCC2)nnc1-c1ccc(S(=O)(=O)N2CCCC2)cc1,inactive
22,COC(=O)c1ccc(-n2cnc3ccccc32)nc1,inactive
23,Cc1ccccc1N1CCN(C2CCCN(C(=O)c3cn4c(C)cccc4n3)C2)CC1 (configuration not stated),14.6 µM (active)
24,CCN1/C(=C/c2ccc3ccc(C)cc3[n+]2CC)Sc2ccccc21,2.06 µM (active)
25,O=C(CCCN=C1NS(=O)(=O)c2ccccc21)OCC(=O)c1ccc(F)c(F)c1,inactive
26,O=C(NC1(C(F)(F)F)NC(=O)N(Cc2cccnc2)C1=O)c1ccccc1Cl (configuration not stated),inactive

row,Structure (SMILES),Potency
1,CCC1(C)CC(=O)NC1=O (configuration not stated),inactive
2,N#C/C(=C\c1ccccc1)c1n[nH]c(Cn2cncn2)n1,inactive
3,COc1cccc(CN2C(=O)CCC2(C)C(=O)NC2CCCCCC2)c1 (configuration not stated),inactive
4,CC(C)n1c(=S)[nH]c2cc(C(F)(F)F)ccc21,16.4 µM (active)
5,O=C(CSc1nc2ccccc2c(=O)n1CCCO)NC1CC1,inactive
6,CCOC(=O)C(CCOc1cccc(CC)c1)C(=O)OCC,inactive
7,CC(CNC(=O)c1ccc(Br)o1)NC(=O)c1ccc(Br)o1 (configuration not stated),4.61 µM (active)
8,O=C(CC1CCCCC1)NCc1ccccc1,inactive
9,Cc1cccc(C)c1NC(=O)Nc1ccccc1-n1ccnc1,inactive
10,C/C(=N\NC(=O)COc1c(C)cccc1C)c1cccs1,inactive
11,CCCC(C)n1[nH]c(=O)c2c(C)cc(C)nc21 (configuration not stated),inactive
12,Cc1cnc(NC(=O)Cn2cnc3c2c(=O)n(C)c(=O)n3C)s1,inactive
13,COc1ccc(C)cc1N1C(=O)[C@@H]2C[C@H]1CN2Cc1cccc(OC)c1O,inactive
14,CC1Cc2ccccc2N1CC(=O)Nc1ccc(S(N)(=O)=O)cc1 (configuration not stated),inactive
15,Cc1ccc(-n2cc3ccc([N+](=O)[O-])cc3n2)cc1,16.4 µM (active)
16,Cc1ccc2c(c1)N(CC(=O)NCCCN1CCCCC1)C(=O)c1cccnc1O2,inactive
17,CCc1cccc(-n2nnc(-c3nsc(NC(=O)c4ccc(C)cc4)n3)c2C)c1,8.2 µM (active)
18,Cc1nc(N2CCOCC2)c2c(C)c(C(=O)Nc3ccc(C(F)(F)F)cc3)sc2n1,18.4 µM (active)
19,COc1ccc(/C=N/N(C)C2=NS(=O)(=O)c3ccccc32)cc1OC,inactive
20,COC(=O)C1=C(C)NC(=O)NC1/C=C/c1ccccc1 (configuration not stated),inactive
21,CCOC(=O)c1sc(NC(=O)C2CSC3(C)CCC(=O)N23)nc1C (configuration not stated),inactive
22,COCCCNC(=O)[C@H]1N2C(=O)c3ccccc3C2SC1(C)C (some centres not stated),inactive
23,O=C(Nc1cccc2cccnc12)c1cccc(N2C(=O)CCC2=O)c1,inactive
24,CCOC(=O)c1csc(NC(=O)c2ccc(S(=O)(=O)N3CCCC3)cc2)n1,inactive
